The values below come from PubChem BioAssay (NCATS).

Assay [1] in a line: qHTS drug screen for cell cycle checkpoint inhibitors in PARPi-resistant BRCA-mutant ovarian cancer cell lines. (AID 1963452). Also: potency is read from the fitted curve at half-maximal effect. The note with it: PEO1/OlaR viability, CellTiter-Glo luminescence, 96 h; for Z-AUC: stronger effect = lower value. Put shortly:
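PEO1, PEO4 and PEO1/OlaR ovarian cancer cells, 600 per well, exposed 96 h at 37C to a dilution series. Viability read by CellTiter-Glo luminescence, normalized to DMSO and empty wells; activity summarized as Z-AUC.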

Assay [2] addresses Cytochrome P450 2C19 (Homo sapiens) (UniProt P33261). Put plainly: qHTS for inhibitors of CYP2C19 against the NCATS DSHEA and TCM libraries (AID 1919974; active = well fitted curve in the direction sought with a large enough effect; an effect the other way counts as inactive or inconclusive;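 also: luminescence from luciferin released by CYP2C19 oxidation of a pro-luciferin substrate; % is scaled to controls: 0 for no effect and ±100 for the full control effect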). Particulars: CYP2C19 enzyme inhibition, luminescence qHTS; series mostly up to 18.8 µM. Put shortly:
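Each CYP isoform and its pro-luciferin substrate, at isoform-specific final concentrations, were preincubated 15 min at RT with substances. NADPH regeneration solution (1x) started a 30-45 min reaction, and P450-Glo luminescence was read.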

The nature of assay [3]: KB-3-1 P-gp reporter qHTS against the NCATS DSHEA and TCM libraries (AID 1919975; active = well fitted curve in the direction sought with a large enough effect; an effect the other way counts as inactive or inconclusive; also: 0% is about no effect). Particulars: KB-3-1 parental cells, CellTiter-Glo luminescence viability, 72 h; series mostly up to 14.4 µM. An excerpt: (§1) Assay Development and Screening Technology Laboratory (ADST)
(§2) National Center for Advancing Translational Sciences (NCATS), Rockville, MD
(§3) National Institute of Health (NIH), Bethesda, Maryland
(§4) Dietary Supplements and Natural Products have minor oversight of their safety and efficacy. We assembled a collection of Dietary Supplements and Natural Products (DSNP) as well as Traditional Chinese Medicinal (TCM) Plant extracts, which were screened against an in vitro panel of assays, including a liver cytochrome p450 enzyme panel, CAR/PXR signaling pathways, and P-gp transporter assays, to assess their activity. This pipeline facilitated the interrogation of Natural Product-Drug Interaction (NaPDI) through prominent metabolizing pathways. In addition, we compared the activity profiles of the DSNP/TCM substances with those of an approved drug collection. Many of the approved drugs have well-annotated mechanisms of action (MOA) while the MOAs for most of the DSNP and TCM samples remain unknown. Based on the premise that compounds with similar activity profiles tend to share similar targets or MOA, we clustered the library activity profiles to identify overlap with the NCATS Pharmaceutical Collection to predict the MOAs of the DSNP/TCM substances. Overall, we highlight four significant bioactivity profiles (measured by p-values) as examples of this prediction. To assess broad cytotoxicity, we employed screening against a HepG2 cell line. In addition, transporter-mediated drug interactions are utilized in the characterization of DDIs using a P-glycoprotein (P-gp) assays. To profile potential P-gp activity, a differential cell viability was measured against two cell lines: a parental KB-3-1 human cervical adenocarcinoma cell line and the drug-resistant subline KB-8-5-11 that overexpresses P-gp.
(§5) To this end, we profiled both collections for potential CAR and/or PXR activity, employing a previously published 1536-well qHTS assay.
(§6) [1] Lee TD, et al. A High-Throughput Screen of a Library of Therapeutics Identifies Cytotoxic Substrates of P-glycoprotein. Mol Pharmacol. Nov 2019;96(5):629-640. doi:10.1124/mol.119.115964
(§7) PROTOCOL TABLE (as described by Inglese J, Shamu CE and Guy RK. 2007)
(§8) SEQUENCE No. (e.g., 1, 2, 3, etc.); PARAMETER (e.g., Cells, Incubation, Reagent, etc.); VALUE; DESCRIPTION.
1; Cells; 5 uL; KB-3-1 cells, white solid-bottom tissue treated Greiner plate.
2; Incubation; 4 hrs; 37C, 95% humidity, 5% CO2.
3; Compounds and control; 23 nL; Kalypsis pin tool (Wako USA) equipped with a 1536-well pin head to transfer to the assay plates.
4; Incubation; 72 hrs; 37C, 95% humidity, 5% CO2.
5; Reagent; 2.5 uL; CellTiter-Glo.
6; Centrifuge; 1000 RPM; 15 seconds.
7; Incubation; 30 min; room temperature.
8; Read; Luminescence; ViewLux plate reader.
(§9) NOTES (numbers refer to Sequence numbers above)
1. Cell line KB-3-1 and its colchicine-selected, P-gp-overexpressing subline KB-8-5-11 were maintained in DMEM (Thermofisher catalog #11965) with 10% FBS and 1% penicillin/streptomycin at 37C in 5% CO2. For the screen, assay medium was identical to culture medium. Briefly, 5 uL of cells at 1 x 10^5 cells/mL (500 cells/well) were dispensed into a 1536-well white solid-bottom tissue treated plate (Greiner Bio-One) using a Multidrop Combi dispenser.
2. Plates were incubated at 37C, 95% humidity, 5% CO2 for ~4 hours to allow for cell attachment.
3. Compounds and intraplate control (Bortezomib; final concentration range 228 pM - 7.5 uM) were transferred (16 nL) via pintool (Wako Automation), for a final concentration of 15.6 nM - 30.0 uM (most substances).
4. Plates were incubated for ~72 hours at 37C, 95% humidity, 5% CO2.
5. Plates were then dispensed with 2.5 uL of CellTiter-Glo.
6. The assay plates were centrifuged for 15 seconds at 1,000 RPM's.
7. The plates were incubated for 30-minute at room temperature.
8. Luminescence intensity was detected using a PerkinElmer ViewLux microplate reader.
[…]

Assay [4] addresses Cytochrome P450 1A2 (Homo sapiens) (UniProt P05177). Description: qHTS for inhibitors of CYPIA2 against the NCATS DSHEA and TCM libraries (AID 1919976; active = well fitted curve in the direction sought with a large enough effect; an effect the other way counts as inactive or inconclusive; also: % is scaled to controls: 0 for no effect and ±100 for the full control effect). Particulars: recombinant CYP1A2 enzyme activity, luminescence; series mostly up to 20.3 µM. In a few lines: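 Reaction started with 1x NADPH regeneration solution and run 30-45 min, room temperature, protected from light, after compounds sat 15 min with CYP1A2 and pro-luciferin substrate. P450-Glo detection gave luminescence; furafylline served as control.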

A short description of assay [5]: qHTS Counterscreen for compound interference against the NCATS DSHEA and TCM libraries (AID 1919978; active = well fitted curve in the direction sought with a large enough effect; an effect the other way counts as inactive or inconclusive;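 also: compounds preincubated with 1 µM D-luciferin or buffer before detection reagent; % of control where 0% means no effect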). Particulars: firefly luciferase detection reagent interference, luminescence. In a few lines: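 Compounds, titrated from 19.5 nM to 39.8 uM final, were pinned onto 1 uM D-luciferin or plain 100 mM potassium phosphate. After 15 min at room temperature, luciferin detection reagent was added for 30 min before the luminescence read.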

Assay [6] can be described thus: Dual reporter qHTS for agonist of Pregnane X Receptor (hPXR) against the NCATS DSHEA and TCM libraries: Fluorescence readout (AID 1920058; active = well fitted curve in the direction sought with a large enough effect; an effect the other way counts as inactive or inconclusive; also: 0% is about no effect). The note with it: PXR dual reporter cells; series mostly up to 22 µM. Put shortly: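 Viability readout (CellTiter-Fluor, 405/540 nm, 1 h) from agonist-mode PXR dual reporter in hPXR-Luc HepG2 cells. Substances ~24 h, 37 °C, 5% CO2; rifampicin reference, tetraoctyl ammonium bromide cytotoxic control.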

Assay [7] deals with Nuclear receptor subfamily 1 group I member 2 (Homo sapiens) (UniProt O75469). Description: Dual reporter qHTS for agonist of Pregnane X Receptor (hPXR) against the NCATS DSHEA and TCM libraries: Luminescence readout (AID 1920059; active = well fitted curve in the direction sought with a large enough effect; an effect the other way counts as inactive or inconclusive; also: 0% is about no effect). The note with it: hPXR dual reporter cells, luciferase luminescence agonist; series mostly up to 22 µM. In a few lines: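 Luminescent PXR reporter read (ONE-Glo) after a CellTiter-Fluor viability read, following 24 h, 37C treatment of HepG2 cells stably carrying hPXR-Luc.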
Sequence of Nuclear receptor subfamily 1 group I member 2 (Homo sapiens) (O75469 whole entry, looked up): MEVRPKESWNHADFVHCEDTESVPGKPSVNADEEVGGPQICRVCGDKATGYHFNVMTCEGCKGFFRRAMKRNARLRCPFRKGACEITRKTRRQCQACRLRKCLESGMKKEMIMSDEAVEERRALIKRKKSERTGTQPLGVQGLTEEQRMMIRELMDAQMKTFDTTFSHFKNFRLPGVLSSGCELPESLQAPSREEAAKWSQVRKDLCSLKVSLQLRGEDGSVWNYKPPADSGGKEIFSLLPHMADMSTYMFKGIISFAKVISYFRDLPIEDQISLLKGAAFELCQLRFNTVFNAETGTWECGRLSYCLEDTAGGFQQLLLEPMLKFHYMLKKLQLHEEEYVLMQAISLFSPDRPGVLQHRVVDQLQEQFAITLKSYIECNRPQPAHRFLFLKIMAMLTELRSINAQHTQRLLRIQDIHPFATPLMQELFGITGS

For assay [8] the target is unchanged. Description: Dual reporter qHTS for antagonist of Pregnane X Receptor (hPXR) against the NCATS DSHEA and TCM libraries: Luminescence Readout (AID 1920060; active = well fitted curve in the direction sought with a large enough effect; an effect the other way counts as inactive or inconclusive; also: 0% is about no effect). The note with it: hPXR dual reporter cells, luciferase luminescence, antagonist mode; series mostly up to 22 µM.
Description: as §1, §2, §3, §4, §5, §6
For PXR luciferase reporter gene assays, we used hPXR-LucHepG2cells provided by Dr. Taosheng Chen (Department of Chemical Biology and Therapeutics, St. Jude Children's Research Hospital). Cells were cultured in EMEM supplemented with 10% fetal bovine serum, 100U/mL penicillin and 100ug/mL streptomycin, and 500ug/mL of geneticin.
as §7, §8
1; Cells; 5 uL; hPXR-LucHepG2; white solid-bottom Greiner plate.
2; Incubation; 5h; 37C, 95% humidity, 5% CO2
3; Compounds and control; 23 nL; Kalypsis pintool (Wako USA).
4; Reagent; 1uL; rifampicin (RIF) in the antagonist mode.
6; Reagent; 1 uL; CellTiter-Fluor detection reagent.
7; Incubation; 1 hr; 37C, 5% CO2.
8; Read; Fluorescence; ViewLux plate reader.
9; Reagent; 4 uL; ONE-Glo Luciferase detection reagent.
10; Incubation; 30 min; room temperature.
11; Read; Luminescence; ViewLux plate reader.
as §9
1. Briefly, 5uL of hPXR-LucHepG2 cells in phenol red-free DMEM containing 5% charcoal-stripped FBS, 1 mM sodium pyruvate (Invitrogen), 2 mM L-glutamine (Invitrogen), and 100 U/mL penicillin and 100ug/mL streptomycin were dispensed using a BioRAPTR FRD at 4 x 10^5cells/mL (2000cells/well) in tissue culture-treated 1536-well white assay plates (GreinerBio-One).
2. Plates were incubated for 5h at 37C, 95% humidity, and 5% CO2 to allow for cell attachment.
3. Compounds (final concentration for most substances ranged from 15.6 nM to 45.9uM), positive SPA70 (final concentration range of 2.8 nM to 92uM for the antagonist mode), and cytotoxicity control tetraoctyl ammonium bromide (final concentration of 92uM) were transferred (23 nL) via pintool (Wako Automation).
4-5. […]

Assay [9] is described as follows: Dual reporter qHTS for antagonist of Pregnane X Receptor (hPXR) against the NCATS DSHEA and TCM libraries: Fluorescence Readout (AID 1920061; active = well fitted curve in the direction sought with a large enough effect; an effect the other way counts as inactive or inconclusive; also: 0% is about no effect). Particulars: PXR dual reporter cells, antagonist mode; series mostly up to 22 µM. Put shortly:
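hPXR-Luc HepG2 cells exposed 24 h at 37 C to compounds with 2 uM rifampicin in antagonist mode; luciferase luminescence measured by ONE-Glo, with CellTiter-Fluor viability read beforehand.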

The mark [10] stands for this setting: measured here: PEO1 parental Z-AUC.

Several values for one entry are separate records, joined by “and”; a condition that tells them apart may be missing. Equal values may be shown once. Results filed as inconclusive are left out. Activity calls are given as the source filed them. Unless noted, calls follow the shape of the full dose curve.

Sequence of Cytochrome P450 2C19 (Homo sapiens) (P33261 whole entry, looked up, canonical isoform): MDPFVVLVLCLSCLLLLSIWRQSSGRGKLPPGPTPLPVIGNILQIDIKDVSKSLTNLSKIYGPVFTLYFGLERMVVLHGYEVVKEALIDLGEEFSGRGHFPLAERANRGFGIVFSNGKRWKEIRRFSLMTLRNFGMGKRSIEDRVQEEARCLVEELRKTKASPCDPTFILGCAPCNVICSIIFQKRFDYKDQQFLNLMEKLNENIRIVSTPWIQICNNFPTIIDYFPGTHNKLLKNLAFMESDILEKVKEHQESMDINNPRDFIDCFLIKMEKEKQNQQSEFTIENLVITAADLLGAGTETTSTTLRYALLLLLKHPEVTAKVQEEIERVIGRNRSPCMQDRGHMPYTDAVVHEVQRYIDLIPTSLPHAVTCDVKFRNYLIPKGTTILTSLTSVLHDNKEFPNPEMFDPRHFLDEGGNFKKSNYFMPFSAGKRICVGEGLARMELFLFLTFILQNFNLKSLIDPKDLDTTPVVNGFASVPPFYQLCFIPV
Sequence of Cytochrome P450 1A2 (Homo sapiens) (P05177 whole entry, looked up): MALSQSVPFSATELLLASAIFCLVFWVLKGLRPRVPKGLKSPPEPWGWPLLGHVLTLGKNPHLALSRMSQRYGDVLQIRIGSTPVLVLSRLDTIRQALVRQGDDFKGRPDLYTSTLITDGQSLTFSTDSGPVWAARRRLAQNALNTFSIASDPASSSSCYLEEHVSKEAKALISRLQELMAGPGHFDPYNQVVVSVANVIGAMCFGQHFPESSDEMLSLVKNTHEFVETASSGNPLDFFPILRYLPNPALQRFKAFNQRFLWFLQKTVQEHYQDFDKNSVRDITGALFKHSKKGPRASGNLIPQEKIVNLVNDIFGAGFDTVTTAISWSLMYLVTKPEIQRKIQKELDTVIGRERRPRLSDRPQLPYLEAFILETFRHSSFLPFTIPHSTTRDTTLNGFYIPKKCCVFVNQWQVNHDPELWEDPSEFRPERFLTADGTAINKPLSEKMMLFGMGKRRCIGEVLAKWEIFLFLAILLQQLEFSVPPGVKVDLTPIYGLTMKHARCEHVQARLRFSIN

In the case of `Cc1cc(Nc2cc(N3CCN(C)CC3)nc(/C=C/c3ccccc3)n2)n[nH]1`, the Potency in assay [1] is 490 nM (active). In addition, the Z-AUC in assay [1] (setting [10]) was -1.58; in [1] (measured here: PEO4 Z-AUC) it was -1.32.

Consider `COc1ncc(Nc2ncc([C@H](C)N3CCN(S(C)(=O)=O)CC3)cc2-c2nc(C)nc(N)n2)cc1F`, for which the Z-AUC is -0.261 (inactive) in assay [1], -0.0225 in [1] (setting [10]) and -0.164 in assay [1] (measured here: PEO4 Z-AUC).

Consider `CO[C@@H](C)Cn1c(=O)n(C)c2cnc3ccc(-c4cncc(C(C)(C)O)c4)cc3c21`, for which the Potency in [1] is 2190 nM (active). The Z-AUC in assay [1] (setting [10]) is -2.24; in assay [1] (measured here: PEO4 Z-AUC), -2.14.

For `CCCCNc1ncc2c(-c3ccc(CN4CCN(C)CC4)cc3)cn(C3CCC(O)CC3)c2n1` (stereo unspecified), the Z-AUC was -1.53 (inactive) and -0.825 (inactive) in assay [1]; -1.06 and -0.682 in assay [1] (setting [10]); -1.13 and -0.785 in [1] (measured here: PEO4 Z-AUC).

Turning to `C=CC(=O)Nc1cccc(Nc2nc(Nc3ccc(N4CCN(C(C)=O)CC4)cc3OC)ncc2C(F)(F)F)c1`, the Z-AUC in assay [1] was -0.226 (inactive); in assay [1] (setting [10]), 0.717; in assay [1] (measured here: PEO4 Z-AUC), -0.058.

Turning to `CCN1CCN(Cc2ccc(Nc3ncc(F)c(-c4cc(F)c5nc(C)n(C(C)C)c5c4)n3)nc2)CC1`, the Z-AUC is 0.0865 (inactive) in assay [1], 0.712 in assay [1] (setting [10]) and 0.621 in [1] (measured here: PEO4 Z-AUC).

Turning to `NC(=O)[C@H]1CCS[C@@H]2C[C@]3(CCCN3C(=O)Cc3ccc(NC(=O)COc4ccc(Cl)cc4Cl)cc3)C(=O)N12`, the Z-AUC was -0.482 (inactive) in assay [1], 0.014 in assay [1] (setting [10]) and 0.0247 in assay [1] (measured here: PEO4 Z-AUC).

As for `CNC(=O)c1cc(Oc2ccc3nc(N[C@@H]4CCCC[C@H]4O)sc3c2)ccn1`, the Z-AUC was -0.222 (inactive) in [1], -0.612 in assay [1] (setting [10]) and -0.476 in [1] (measured here: PEO4 Z-AUC).

As for `COC(=O)N[C@@H](C)CNc1nccc(-c2cn(C(C)C)nc2-c2cc(Cl)cc(NS(C)(=O)=O)c2F)n1`, the results for the Z-AUC in assay [1], in [1] (setting [10]) and in [1] (measured here: PEO4 Z-AUC) were -0.294 (inactive), -0.151 and -0.157, respectively.

As for `OC[C@H]1O[C@@H](OC[C@H]2O[C@@H](OC/C=C/c3ccccc3)[C@H](O)[C@@H](O)[C@@H]2O)[C@@H](O)[C@@H]1O`, the Potency entry in [2] and in [4] was “inactive” each time. The result in assay [3], in assay [6], in assay [7], in assay [8] and in assay [9] was inactive. Further, the max response in assay [5] is -0.863% (inactive).

`COc1cc(OC)c(/C=C/S(=O)(=O)Cc2ccc(OC)c(NCC(=O)O)c2)c(OC)c1`: in [1], the Potency was 19.5 nM (active). For the same compound, the values for the Z-AUC in [1] (setting [10]) and in assay [1] (measured here: PEO4 Z-AUC) were -2.09 and -1.96, respectively.

Turning to `CC[C@]12C=CCN3CC[C@@]4(c5cc([C@@]6(C(=O)OC)C[C@H]7C[C@@H](C(C)(F)F)CN(Cc8c6[nH]c6ccccc86)C7)c(OC)cc5N(C)[C@H]4[C@@](O)(C(=O)OC)[C@@H]1OC(C)=O)[C@@H]32`, the Z-AUC in [1] is -2.08 (inactive) and -1.5 (inactive); in [1] (setting [10]), -0.895 and -0.96; in assay [1] (measured here: PEO4 Z-AUC), -1.63 and -1.07.
